# Screening results deposited in PubChem BioAssay by National Center for Advancing Translational Sciences (NCATS).
# Pf growth 48h – inhibits P. falciparum growth in the first generation, 48 h. hit rate 5.9% among 310,000. AID 504832. Potency, µM (series often up to 28.7 µM), for inactives: at the top dose activity change, negative = inhibition, actives largely listed as inhibitors. P. falciparum luciferase growth in erythrocytes, 48 h; further: potency means the concentration at half of the fitted maximal effect; on the % scale 0 is the no-effect control and ±100 the full control effect
#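 Growth was read as firefly luciferase luminescence after a 48 h, 37 C, 5% CO2 exposure of compounds to reporter-bearing P. falciparum cultures (0.1% parasitemia, 2% hematocrit final) in Albumax-supplemented RPMI 1640.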
# Shiga toxin inh – blocks Shiga toxin action in Vero cells; hit rate 9.2% among 290,000; Vero cells, Shiga toxin protein synthesis inhibition reporter; AID 2315; inhibition, % at 38.7 µM; in the data active means inhibition mostly above about 28%, no sharp cut-off; inactive means mostly below about 43%; further: 0% is about no effect
# Pf growth 96h – P. falciparum growth inhibition at 96 hour, primary screen for plastid delayed-death inhibitors; P. falciparum luciferase reporter growth, 96 h; Potency, µM (series often up to 28.7 µM), for the others: top-dose activity change, negative = inhibition, usual class: inhibitors; hit rate 6.9% among 320,000; AID 504834; further: potency means the concentration at half of the fitted maximal effect; on the % scale 0 is the no-effect control and ±100 the full control effect
#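 Two parasite generations (96 h, 37 C, 5% CO2) of compound exposure in infected erythrocytes (0.05% parasitemia, 2% hematocrit). Luciferase-reporter P. falciparum; decreased luminescence indicates inhibited growth, aimed at apicoplast-acting delayed death.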
# Sm TGR inh – inhibitors of Schistosoma mansoni thioredoxin glutathione reductase; Potency, µM (doses to about 114 µM), for inactives: at the highest dose activity change, negative = inhibition, most hits filed as inhibitors; purified TGR, DTNB reduction, TNB absorbance 405 nm; hit rate 3% among 360,000; Q962Y6; further: potency means the concentration at half of the fitted maximal effect; on the % scale 0 is the no-effect control and ±100 the full control effect; nearly all actives have a fitted effect of over 60% in size
#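 First, TGR (20 nM dispensed) and NADPH were mixed with compound. Second, a 15 min room-temperature incubation followed. Third, further NADPH and then DTNB were added to start the reaction. Finally, TNB absorbance was monitored kinetically.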
# NS1 inh – influenza NS1 inhibition. Potency, µM (highest dose often 46.1 µM), inactives show at the highest dose activity, positive = more growth. hit rate 0.4% among 270,000. AID 2326; calls by dose curve; further: potency means the concentration at half of the fitted maximal effect; actives are rising curves; nearly all actives have a fitted effect of over 50% in size
#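 Growth recovery, yeast-based: influenza A NS1 expressed in S. cerevisiae causes slow growth, and suppressors are detected by OD600. The parent strain without NS1 is used as positive control.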
# Cycloheximide cs – counter-screen hit for Shiga toxin inhibitors, cycloheximide; cell reporter, cycloheximide protein synthesis inhibition counterscreen; max response, %; hit rate 12% among 300,000; in the data active means max response mostly above about 13%, no sharp cut-off; inactive means mostly below about 14%; further: read at 38.3 µM for the half of the compounds with a filed dose; 0% is about no effect
# Numbers without * were called inactive; i = inactive; ? = inconclusive; / = no result given; [ ] = remark or other dose. This is a sample that favours compounds with a hit; in the whole collection about 21% have one here. Unless noted, the call rests on the fitted dose curve; in most records, active means well fitted curve in the direction sought with a large enough effect; inconclusive means small, poorly fitted or top-dose-only effect, or another doubt; inactive means no such curve, though single readings can be large; an effect the other way counts as inactive or inconclusive.
SMILES,Pf growth 48h,Shiga toxin inh,Pf growth 96h,Sm TGR inh,NS1 inh,Cycloheximide cs
CCC(=O)c1ccc(OCC(=O)OCC(=O)NCC2CCCCC2)cc1,-1%,/,28%,1%,/,/
C/C(Cl)=C\Cn1c(NCCc2ccccc2)nc2c1c(=O)n(C)c(=O)n2C,9.3µM*,-5,40%,-7%,-49%,-6
Cc1onc(-c2ccccc2Cl)c1C(=O)Nc1ccc(-c2cn3cccnc3n2)cc1,10µM*,-2,?,0%,?,-3
c1ccc2c(C3=NNC(=NC4CC4)SC3)c[nH]c2c1,-98%,17,-88%,7%,1%,38*
CSC1=NCCN1S(=O)(=O)c1ccc(NC(C)=O)cc1,3%,-4,7%[1.15 µM],-2%,4%,-3
O=C(COc1ccccc1F)Nc1ccc2nc(SCC(=O)N3CCCC3)sc2c1,/,/,/,5%,/,/
O=C(NC(=S)NCc1cccnc1)c1cccc2ccccc12,-19%,-7,?,/,1%,-2
Cc1cc(/C=N/n2cnnc2)c(C)n1-c1ccc2c(c1)OCO2,11%,-18,10µM*,-9%,-2%,-7
COc1cc(Cl)cc(CN2CCC(CCC(=O)NC3CC3)CC2)c1OC,?,-1,13µM*,-2%,?,-1
O=C(c1cc(COc2ccc3ncccc3c2)on1)N1CCCC1,37%,40*,?,-16%,-6%,33*
c1ccc(Oc2ccc(-c3ccn[nH]3)cc2)cc1,187%,69*,128%,4%,-59%,37*
CCCN1CC(C)C(OC(C)=O)(c2ccccc2)CC1C (stereo unspecified),10%,16,-21%,-2%,5%,0
O=C(c1cc2ccccc2oc1=O)N1CCCN(C(=O)c2cc3ccccc3oc2=O)CC1,/,/,/,/,4%,/
COC(=O)c1[nH]c2ccc(C)cc2c1NC(=O)CCN1CCN(C2CCCCC2)CC1,-20%,-8,/,5%,0%,-1
Cc1cccc(C(=O)Nc2nnc(COc3ccccc3)s2)c1,13%,-9,11%,9%,-3%,-3
CCOC(=O)C1CCCN(CCCc2ccccc2)C1 (stereo unspecified),-29%,-9,3.3µM*,-42%,8%,-6
COc1ccc(-n2c(=O)c3sc4ccccc4c3n(CC(=O)N3CCCC3)c2=O)cc1,/,/,/,6%,/,/
CCc1ccc(/C=C2/SC(=S)N(CCC(=O)Nc3cccnc3)C2=O)cc1,10%,-8,?,-1%,13%,-2
CCOC(=O)c1cnc(-n2nc(C)cc2C)nc1NNc1cc(-c2ccccc2)nc(C)n1,?,-5,?,-22%,7%,-3
O=C(c1ccc2c(c1)N(Cc1ccccc1)C(=O)c1ccccc1S2)N1CCCC1,-39%,-1,?,5%,1%,-1
CCOC(=O)N1CCN(C(=O)COc2ccccc2OC)CC1,2.3µM*,4,/,6%,-3%,-3
NC(N)=N/N=C/c1ccc(OCc2ccc(Cl)cc2)cc1,0.33µM*,27,2.3µM*,-19%,-57%,15
O=C(O)CC/C(=N\NC(=O)c1ccncc1)c1ccccc1,-14%,/,?,1%,0%,5
O=C(CNC(=O)c1ccccc1F)OCc1csc(-c2ccccc2)n1,77%,31,52%,11%,-32%,18*
O=C(c1ccco1)N1CCN(C(=O)c2cc(-c3ccncc3)nc3ccc(Br)cc23)CC1,/,/,/,/,-64%,/
CCCN1CCC(=O)N(CCSc2ccc(C)cc2)CC1,76%,53*,52%,44%,-8%,38*
Cc1ccc(Sc2ccccc2CN(C)C)c(N)c1,/,31,/,/,/,25*
Cc1cc(C)c(C)c(S(=O)(=O)N2CCCCC2C(=O)O)c1C (stereo unspecified),0%,-2,?,-3%,/,-4
